BAZ2B block: inhibitors of human BAZ2B bromodomain | AlphaScreen BAZ2B-H3K14Ac peptide displacement | Potency, µM (highest dose often 114 µM), most hits filed as inhibitors | actives 4.4% (n = 360,000); further: nearly all actives have a fitted effect of over 60% in size
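AlphaScreen displacement of biotin-H3(5-23)K14Ac peptide (50 nM final) from BAZ2B (50 nM final) in PBS pH 7.4, 0.01% Tween-20; complex preformed 30 min RT, then compounds (top 110 uM) 30 min RT, beads 20 min dark.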
HP1b binding inh: blocks HP1-beta chromodomain binding to methylated histone tails | P83916 | actives 0.56% (n = 390,000) | Potency, µM (series often up to 114 µM), actives largely listed as inhibitors | AID 540317 | AlphaScreen HP1-beta / biotin-H3K9me3 peptide binding; further: nearly all actives have a fitted effect of over 70% in size
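Compound inhibition of the preformed complex between 50 nM HP1-beta and 50 nM biotinylated H3K9me3 peptide was read by AlphaScreen. Buffer was PBS pH 7.4 with 0.01% Tween-20. Incubations ran 30 min at room temperature, with 10 ug/mL donor/acceptor beads.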
Sfp PPTase inh: inhibitors of Bacillus subtilis Sfp phosphopantetheinyl transferase; Q9F4F7; actives 3.5% (n = 310,000); AID 1490; Potency, µM, most hits filed as inhibitors; Biochemical Sfp PPTase activity, qHTS;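 further: the enzyme is Sfp with the accession as filed and its product quenches rhodamine fluorescence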
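Fluorescence-quenching assay: 15 nM Sfp-PPTase preincubated 15 min at room temperature with compound, then 5 uM rhodamine-CoA and 12.5 uM BHQ-2-labelled YbbR peptide added. Fluorescence (ex 525/em 598 nm) read at start and after 30 min; difference gives rate.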
G9a inh: G9a (human) methyltransferase inhibition; G9a H3K9 monomethylation, AlphaScreen, 2 h; Potency, µM (top dose mostly 102 µM), actives largely listed as inhibitors; actives 8.8% (n = 350,000); further: nearly all actives have a fitted effect of over 75% in size
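Enzyme 20 nM + cpd, 15 min RT; add b-H3K9 pep 500 nM / SAM 20 uM; 2 h RT; anti-H3K9me1 Ab 0.5 ug/mL + SA donor / anti-rabbit acceptor beads 20 ug/mL each, 10 min; AlphaScreen read.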
JMJD2A Tudor: blocks the human JMJD2A Tudor domain; AlphaScreen JMJD2A-Tudor / H3K4me3 peptide binding; actives 4.4% (n = 390,000); O75164; Potency, µM (doses to about 114 µM), actives largely listed as inhibitors; further: nearly all actives have a fitted effect of over 50% in size
Target sequence (O75164 whole entry, looked up, the tested form may be a part): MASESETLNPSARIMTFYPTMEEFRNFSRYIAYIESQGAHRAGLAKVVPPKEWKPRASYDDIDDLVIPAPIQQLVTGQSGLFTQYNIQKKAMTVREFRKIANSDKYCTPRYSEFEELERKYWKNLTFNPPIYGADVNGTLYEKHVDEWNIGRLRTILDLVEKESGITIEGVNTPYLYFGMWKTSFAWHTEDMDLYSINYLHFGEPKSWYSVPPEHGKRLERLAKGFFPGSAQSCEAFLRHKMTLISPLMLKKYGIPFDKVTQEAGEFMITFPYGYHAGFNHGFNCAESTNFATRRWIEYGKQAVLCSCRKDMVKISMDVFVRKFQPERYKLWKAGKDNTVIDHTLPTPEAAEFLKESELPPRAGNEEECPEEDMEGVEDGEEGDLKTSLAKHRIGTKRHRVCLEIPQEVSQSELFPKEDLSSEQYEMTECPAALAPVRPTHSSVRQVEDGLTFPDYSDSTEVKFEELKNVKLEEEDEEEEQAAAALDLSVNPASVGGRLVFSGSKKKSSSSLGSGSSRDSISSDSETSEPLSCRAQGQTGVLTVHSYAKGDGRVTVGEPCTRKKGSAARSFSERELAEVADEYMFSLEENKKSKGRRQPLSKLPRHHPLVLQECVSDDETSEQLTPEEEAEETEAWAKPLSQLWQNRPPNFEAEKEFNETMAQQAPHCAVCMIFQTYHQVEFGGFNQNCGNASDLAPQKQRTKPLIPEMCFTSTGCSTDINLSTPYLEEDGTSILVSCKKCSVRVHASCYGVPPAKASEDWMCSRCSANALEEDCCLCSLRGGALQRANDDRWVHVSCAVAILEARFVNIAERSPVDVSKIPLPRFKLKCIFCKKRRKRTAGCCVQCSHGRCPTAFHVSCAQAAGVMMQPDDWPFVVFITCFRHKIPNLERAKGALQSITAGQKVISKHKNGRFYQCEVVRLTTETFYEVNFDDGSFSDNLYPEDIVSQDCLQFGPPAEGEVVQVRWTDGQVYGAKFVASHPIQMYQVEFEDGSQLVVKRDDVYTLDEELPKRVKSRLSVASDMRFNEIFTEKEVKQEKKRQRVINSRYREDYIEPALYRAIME
Large screens that a line does not name were inactive. Compounds with a hit are over-represented: about 12% of the library has one in this group of screens. The call rests on the fitted dose curve; in most records, active means well fitted curve in the direction sought with a large enough effect; inconclusive means small, poorly fitted or top-dose-only effect, or another doubt; inactive means no such curve, though single readings can be large; an effect the other way counts as inactive or inconclusive.

O=c1c2c(-c3cccs3)csc2[nH]c(=S)n1-c1ccccc1	G9a inh 39.8µM
CN(C)c1ccc(-c2cc[nH]c(=O)c2N)cc1	JMJD2A Tudor 20µM (no result: BAZ2B block, HP1b binding inh, Sfp PPTase inh, G9a inh)
CCC(=O)N1CCN=C1SCc1c(F)cccc1Cl	none
CC/C=C\CC[C@H](OC(=O)c1ccc(Br)cc1)C1=CCCCC1=O	none (no result: BAZ2B block, HP1b binding inh, G9a inh, JMJD2A Tudor)
COc1ccc(NC(=O)Cc2c[nH]c3ccccc23)cc1S(=O)(=O)N1CCCCC1	BAZ2B block inconclusive, G9a inh inconclusive, JMJD2A Tudor inconclusive
Cc1ccc(-c2cc(-c3ccc(C)o3)nc(N)c2C#N)cc1	BAZ2B block 71µM, HP1b binding inh inconclusive, Sfp PPTase inh 13µM, G9a inh 2µM, JMJD2A Tudor 32µM
CCOC(=O)Nc1ccc2c(c1)nc1n2CCN(CCOC)C1	none
CS(=O)(=O)N(CC(=O)N1CCN(c2ccccc2)CC1)C1CCCCC1	JMJD2A Tudor 50.1µM
COC(=O)c1c(SC)nc2ccccc2c1OCc1ccc(Cl)cc1	none (no result: Sfp PPTase inh)
O=C(CCC(=O)N1CCSc2ccccc21)Nc1cccc(F)c1	none
COc1ccccc1N1CCN(Cc2c[nH]c3ccccc23)CC1	none
CC(C)N(Cc1ccccc1)C(=O)COC(=O)CCC(=O)c1ccc(F)cc1	none (no result: Sfp PPTase inh)
O=C(CCc1c[nH]c2ccccc12)NCc1ccncc1	G9a inh 50µM
O=C(CSc1nnc(COc2ccccc2)n1Cc1ccco1)c1ccc(F)cc1	BAZ2B block inconclusive, Sfp PPTase inh 56µM, G9a inh 28µM, JMJD2A Tudor 79µM
O=C(COC(=O)c1ccccc1Cl)Nc1ccc2[nH]c(=O)[nH]c2c1	none (no result: Sfp PPTase inh)
Cc1noc(C)c1CSc1nnc(-c2ccccc2)n1N	HP1b binding inh inconclusive, Sfp PPTase inh 32µM, G9a inh 3.2µM, JMJD2A Tudor inconclusive
Cc1cc2cc(CNC(=O)c3ccc(Br)o3)ccc2n1C	BAZ2B block 35µM, Sfp PPTase inh 28µM, JMJD2A Tudor 56µM
COc1ccc(Nc2nc(NCc3ccco3)nc(N/N=C/c3ccc(O)cc3)n2)cc1	BAZ2B block 22µM, G9a inh inconclusive, JMJD2A Tudor inconclusive
O=C(CSc1ccccn1)Nc1ccc(N2CCOCC2)cc1	G9a inh 32µM, JMJD2A Tudor inconclusive
COc1ccccc1NS(=O)(=O)c1cc(NC(=O)c2cccs2)ccc1N1CCCCC1	none
Cc1cccc(Nc2nc(N)nc(CN3CCN(Cc4ccc5c(c4)OCO5)CC3)n2)c1	BAZ2B block inconclusive, JMJD2A Tudor 50µM
CCOc1ccc(NC(=O)CN(C)C(=O)Cn2c(=O)oc3ccccc32)cc1OCC	none (no result: Sfp PPTase inh)
O=C(NC(=S)Nc1ncccn1)c1ccccc1Cl	Sfp PPTase inh 32µM, G9a inh 79µM, JMJD2A Tudor inconclusive
CC(=O)c1ccc(S(=O)(=O)Nc2cccc(-c3ccc(N4CCCCCC4)nn3)c2)cc1	none (no result: Sfp PPTase inh)
COc1ccc(NC(=S)NCCc2c[nH]c3ccc(OC)cc23)c(OC)c1	BAZ2B block 45µM, JMJD2A Tudor inconclusive (no result: G9a inh)
CCC(CC)c1nnc(NC(=O)c2cc(C(=O)OC)cc([N+](=O)[O-])c2)s1	Sfp PPTase inh 44.7µM, G9a inh 8.91µM
O=C(Nc1ccccc1)C1CCCN1/C=C/C(=O)C(F)(F)F (stereo not drawn)	none
CN(CC(=O)NCCc1ccc(S(N)(=O)=O)cc1)CC(=O)Nc1cccc(F)c1	none (no result: Sfp PPTase inh)
Cn1c(SCC(=O)c2ccccc2)nnc1-c1cccnc1	none
O=Cc1ccc2cccnc2n1	Sfp PPTase inh 16µM, G9a inh 40µM, JMJD2A Tudor inconclusive
